Assay results published in publication PMC3218832.

Key:
Assay in all cases: protein binding microarray; high values mean tight binding
Conditions in all cases: dsDNA, one strand shown
RELARELA (p65 homodimer) = RELARELA (p65 homodimer) (Homo sapiens, UniProt Q04206 1-307)
p50p50 homodimer = p50p50 homodimer (Homo sapiens, UniProt P19838 7-356)
p52p52 homodimer = target: T1, p52p52 homodimer (Homo sapiens, UniProt Q00653 4-332)
T1 sequence: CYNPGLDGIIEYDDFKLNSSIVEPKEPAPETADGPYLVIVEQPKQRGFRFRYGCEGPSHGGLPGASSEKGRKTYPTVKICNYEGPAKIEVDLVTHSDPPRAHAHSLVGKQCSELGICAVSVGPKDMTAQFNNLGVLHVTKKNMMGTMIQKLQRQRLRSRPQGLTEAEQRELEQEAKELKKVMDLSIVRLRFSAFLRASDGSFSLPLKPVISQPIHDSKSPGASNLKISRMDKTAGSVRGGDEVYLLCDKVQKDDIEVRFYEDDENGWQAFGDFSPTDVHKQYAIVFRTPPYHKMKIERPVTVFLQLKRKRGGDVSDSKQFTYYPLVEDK

[1] = target: RELA (p65) subunit of heterodimer;p50 subunit (Homo sapiens;Homo sapiens, UniProt Q04206;P19838 1-307;7-356)
[2] = target: RELA (p65) subunit of heterodimer;p52 subunit (Homo sapiens;Homo sapiens, UniProt Q04206;Q00653 1-307;4-332)
RELB subunit;p50 subunit = RELB subunit;p50 subunit (Homo sapiens;Homo sapiens, UniProt Q01201;P19838 120-401;7-356)
RELB subunit;p52 subunit = target: T2, RELB subunit;p52 subunit (Homo sapiens;Homo sapiens, UniProt Q01201;Q00653 120-401;4-332)
T2 sequence 1: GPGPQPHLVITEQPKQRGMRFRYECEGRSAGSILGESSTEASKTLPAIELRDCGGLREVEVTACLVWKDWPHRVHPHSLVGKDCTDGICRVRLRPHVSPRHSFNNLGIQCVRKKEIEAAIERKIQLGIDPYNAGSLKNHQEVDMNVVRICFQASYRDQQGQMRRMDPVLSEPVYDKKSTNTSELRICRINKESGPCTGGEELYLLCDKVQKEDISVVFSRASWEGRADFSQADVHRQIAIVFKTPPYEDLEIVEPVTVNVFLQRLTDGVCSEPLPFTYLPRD
T2 sequence 2: T1 sequence

[3] = target: C-Rel subunit;p50 subunit (Homo sapiens;Homo sapiens, UniProt Q04864;P19838 1-285;7-356)
[4] = target: T3, C-Rel subunit;p52 subunit (Homo sapiens;Homo sapiens, UniProt Q04864;Q00653 1-285;4-332)
T3 sequence 1: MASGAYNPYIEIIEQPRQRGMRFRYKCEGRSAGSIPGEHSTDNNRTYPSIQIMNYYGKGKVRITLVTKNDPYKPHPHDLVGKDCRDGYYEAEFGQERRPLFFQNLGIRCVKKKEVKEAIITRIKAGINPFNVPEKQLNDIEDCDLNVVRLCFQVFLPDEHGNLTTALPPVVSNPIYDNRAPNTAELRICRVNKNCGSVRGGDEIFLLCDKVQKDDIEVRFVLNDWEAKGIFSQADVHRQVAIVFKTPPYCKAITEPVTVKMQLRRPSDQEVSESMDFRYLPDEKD
T3 sequence 2: T1 sequence

p50p50 homodimer, sequence (P19838 7-356): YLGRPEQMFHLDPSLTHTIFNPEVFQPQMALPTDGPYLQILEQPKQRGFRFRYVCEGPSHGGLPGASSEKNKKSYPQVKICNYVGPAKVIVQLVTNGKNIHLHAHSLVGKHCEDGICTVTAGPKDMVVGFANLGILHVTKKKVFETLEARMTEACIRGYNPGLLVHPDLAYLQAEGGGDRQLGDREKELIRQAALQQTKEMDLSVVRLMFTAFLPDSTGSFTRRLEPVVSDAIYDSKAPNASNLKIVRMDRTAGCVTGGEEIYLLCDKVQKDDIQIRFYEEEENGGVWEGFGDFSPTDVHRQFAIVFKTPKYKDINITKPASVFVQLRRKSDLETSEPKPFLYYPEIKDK
RELARELA (p65 homodimer), sequence (Q04206 1-307): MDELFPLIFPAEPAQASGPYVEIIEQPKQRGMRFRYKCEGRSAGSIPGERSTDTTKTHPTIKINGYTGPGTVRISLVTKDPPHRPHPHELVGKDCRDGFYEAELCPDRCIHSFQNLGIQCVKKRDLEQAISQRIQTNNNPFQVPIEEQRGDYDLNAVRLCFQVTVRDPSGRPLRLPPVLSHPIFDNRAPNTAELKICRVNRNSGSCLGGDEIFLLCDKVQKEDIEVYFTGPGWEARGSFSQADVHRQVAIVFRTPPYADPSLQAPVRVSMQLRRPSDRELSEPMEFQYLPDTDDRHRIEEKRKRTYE
RELA (p65) subunit of heterodimer;p50 subunit, sequence (Q04206 1-307, chain 1 of 2): as the sequence (Q04206 1-307) above
RELA (p65) subunit of heterodimer;p50 subunit, sequence (P19838 7-356, chain 2 of 2): as the sequence (P19838 7-356) above

| Sequence | binding signal (RELARELA (p65 homodimer)) | binding signal (p50p50 homodimer) | binding signal (p52p52 homodimer) | binding signal [1] | binding signal [2] | binding signal (RELB subunit;p50 subunit) | binding signal (RELB subunit;p52 subunit) | binding signal [3] | binding signal [4] |
| --- | --- | --- | --- | --- | --- | --- | --- | --- | --- |
| CGGGTAGTCCC | 1.24 z-score | 0.936 z-score | 1.66 z-score | 1.36 z-score | 1.23 z-score | 0.735 z-score | 1.17 z-score | 1.09 z-score | 1.5 z-score |
| GAGATCCTCCC | -0.414 z-score | -0.604 z-score | -0.376 z-score | -0.425 z-score | -0.539 z-score | -0.422 z-score | -0.686 z-score | -0.717 z-score | -0.442 z-score |
| GAGAGGTCCCT | 0.699 z-score | 0.517 z-score | 0.431 z-score | 0.364 z-score | 0.0823 z-score | 0.659 z-score | 0.436 z-score | 0.182 z-score | 0.0392 z-score |
| AGGTTACCCCT | -0.124 z-score | 0.813 z-score | 0.514 z-score | 0.468 z-score | 0.804 z-score | 0.84 z-score | 1.36 z-score | 0.567 z-score | 0.609 z-score |
| AGATTCTTCCT | -0.0679 z-score | -0.78 z-score | -0.546 z-score | -0.559 z-score | -0.896 z-score | -0.929 z-score | -0.93 z-score | -0.642 z-score | -0.588 z-score |
| GGAAGAACCCC | 0.624 z-score | 0.621 z-score | 0.666 z-score | 1.02 z-score | 1.03 z-score | 0.343 z-score | 0.678 z-score | 0.685 z-score | 0.755 z-score |
| CAGAAGTCCCT | 0.471 z-score | 1.51 z-score | 1.62 z-score | 1.88 z-score | 1.35 z-score | 2.02 z-score | 1.86 z-score | 1.39 z-score | 0.987 z-score |
| AGGGTGGTCCC | -0.0899 z-score | 0.541 z-score | 0.435 z-score | 0.249 z-score | 0.357 z-score | 0.251 z-score | 0.266 z-score | 0.364 z-score | 0.427 z-score |
| GGAGATATCCT | -0.481 z-score | -1.23 z-score | -0.703 z-score | -0.874 z-score | -0.798 z-score | -1.04 z-score | -0.872 z-score | -1.35 z-score | -0.82 z-score |
| CAGAGCTCCCC | -0.432 z-score | -0.0564 z-score | -0.163 z-score | 0.0392 z-score | -0.211 z-score | 0.161 z-score | -0.0377 z-score | 0.0629 z-score | -0.215 z-score |
| CAGGTTACCCC | 0.269 z-score | 0.178 z-score | 0.0851 z-score | 0.345 z-score | 0.253 z-score | 0.443 z-score | 0.629 z-score | 0.552 z-score | 0.49 z-score |
| CAAGAGGTCCC | 1.23 z-score | -0.219 z-score | 0.0202 z-score | -0.152 z-score | -0.417 z-score | 0.271 z-score | 0.113 z-score | -0.21 z-score | -0.201 z-score |
| CGGGACCCCCT | -0.322 z-score | 1.2 z-score | 0.855 z-score | 1.01 z-score | 0.923 z-score | 1.13 z-score | 1.36 z-score | 0.895 z-score | 0.632 z-score |
| GAGAAAGTCCC | 1.97 z-score | 1.14 z-score | 1.91 z-score | 1.51 z-score | 1.47 z-score | 1.81 z-score | 1.7 z-score | 1.39 z-score | 1.69 z-score |
| CAGGTGCTCCT | -0.953 z-score | -0.0506 z-score | 0.0612 z-score | -0.571 z-score | -0.266 z-score | -0.45 z-score | -0.443 z-score | -1.31 z-score | -0.565 z-score |
| GAATGTTTCCC | 2.03 z-score | 0.423 z-score | 0.332 z-score | 1.09 z-score | 0.797 z-score | 0.422 z-score | 0.655 z-score | 1.2 z-score | 0.614 z-score |
| GGAAGTATCCT | -0.066 z-score | -1.38 z-score | -0.457 z-score | -0.799 z-score | -0.877 z-score | -1.12 z-score | -0.866 z-score | -1.09 z-score | -0.681 z-score |
| CGAATCATCCC | -0.386 z-score | -0.966 z-score | -0.352 z-score | -0.734 z-score | -0.619 z-score | -0.644 z-score | -0.752 z-score | -0.745 z-score | -0.523 z-score |
| AGGTGTGCCCT | -0.542 z-score | -1.63 z-score | -0.541 z-score | -0.712 z-score | -0.661 z-score | -0.956 z-score | -0.903 z-score | -0.883 z-score | -0.535 z-score |
| CGATGCTCCCC | 0.0266 z-score | -0.0437 z-score | -0.125 z-score | -0.0461 z-score | -0.196 z-score | 0.111 z-score | 0.0431 z-score | 0.0174 z-score | -0.273 z-score |
| GGGTTACTCCC | 0.497 z-score | 0.249 z-score | 1.29 z-score | 0.568 z-score | 0.789 z-score | 0.354 z-score | 0.378 z-score | 0.398 z-score | 0.657 z-score |
| GAAGAGCCCCT | -0.596 z-score | 1 z-score | 0.626 z-score | 0.604 z-score | 0.773 z-score | 0.554 z-score | 0.833 z-score | 0.202 z-score | 0.429 z-score |
| GAAGGAACCCT | -0.526 z-score | -1.31 z-score | -0.566 z-score | -0.887 z-score | -0.818 z-score | -0.996 z-score | -0.793 z-score | -1.1 z-score | -0.694 z-score |
| GGGTAGGCCCC | -0.379 z-score | 0.314 z-score | 1.45 z-score | 0.396 z-score | 1.04 z-score | 0.459 z-score | 0.305 z-score | 0.392 z-score | 0.593 z-score |
| AAATAGATCCC | -0.751 z-score | -0.68 z-score | -0.334 z-score | -0.662 z-score | -0.554 z-score | -0.403 z-score | -0.661 z-score | -0.87 z-score | -0.679 z-score |
| CAAAGAACCCT | -0.87 z-score | -0.409 z-score | -0.354 z-score | -0.631 z-score | -0.614 z-score | -0.682 z-score | -0.58 z-score | -0.78 z-score | -0.544 z-score |
| CAGATGACCCC | -0.4 z-score | -0.382 z-score | -0.355 z-score | -0.422 z-score | -0.386 z-score | -0.204 z-score | -0.302 z-score | -0.754 z-score | -0.39 z-score |
| AAAATACCCCT | 1.01 z-score | 1.41 z-score | 1.92 z-score | 1.65 z-score | 1.8 z-score | 1.63 z-score | 2.25 z-score | 1.26 z-score | 1.95 z-score |
| GGGTGTTTCCT | 1.42 z-score | 0.575 z-score | 1.06 z-score | 0.736 z-score | 0.987 z-score | 0.102 z-score | 1.16 z-score | 0.695 z-score | 1.43 z-score |
| GGAGGGTCCCT | -0.115 z-score | 0.371 z-score | 0.534 z-score | 0.933 z-score | 0.819 z-score | 0.287 z-score | 0.448 z-score | 0.496 z-score | 0.547 z-score |
